Vif inh – blocks HIV Vif function | HEK293T cells, Vif self-association by quenched fluorescence, imaging, 24 h | inhibition, % at 7.49 µM | actives 0.35% (n = 340,000) | AID 602346; in the data active means inhibition above about 50%, passing the limit was not always enough; inconclusive means no clear call, values can overlap the other calls; inactive means below about 31%
AI-2 QS mod – modulates the Vibrio harveyi AI-2 quorum sensing system; actives 0.4% (n = 300,000); Vibrio harveyi JMH597 AI-2 luminescence/OD600 ratio, 9 h; hits give low values; strain lacks LuxN and CqsS sensors; 0 = neutral-control median; activity change, % at 7.5 µM; AID 2094; in the data active means activity change below about -75%, passing the limit was not always enough; inconclusive means no clear call, values can overlap the other calls;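 further: luminescence divided by OD600 gain over 9 h not by final OD600 alone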
PvdQ inh – P. aeruginosa PvdQ acylase inhibition; inhibition, % at 10 µM; purified PvdQ acylase, fluorescence plate reader; actives 0.063% (n = 340,000); in the data active means inhibition above about 30%, passing the limit was not always enough; inconclusive means no clear call, values can overlap the other calls;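 further: 0% = vehicle neutral wells and 100% = reference inhibitor wells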
ERp5 block – ERp5 (human) disulfide isomerase inhibition; inhibition, % at 9.99 µM; Q15084; actives 0.05% (n = 350,000); AID 651711; ERp5 insulin aggregation, absorbance 650 nm, 90 min;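 active means mean replicate inhibition above about 25%, with every replicate also reaching it, limit read from the data, passing the limit was not always enough; inconclusive means only one of those two criteria met; inactive means neither criterion met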
Target sequence (Q15084 whole entry, looked up): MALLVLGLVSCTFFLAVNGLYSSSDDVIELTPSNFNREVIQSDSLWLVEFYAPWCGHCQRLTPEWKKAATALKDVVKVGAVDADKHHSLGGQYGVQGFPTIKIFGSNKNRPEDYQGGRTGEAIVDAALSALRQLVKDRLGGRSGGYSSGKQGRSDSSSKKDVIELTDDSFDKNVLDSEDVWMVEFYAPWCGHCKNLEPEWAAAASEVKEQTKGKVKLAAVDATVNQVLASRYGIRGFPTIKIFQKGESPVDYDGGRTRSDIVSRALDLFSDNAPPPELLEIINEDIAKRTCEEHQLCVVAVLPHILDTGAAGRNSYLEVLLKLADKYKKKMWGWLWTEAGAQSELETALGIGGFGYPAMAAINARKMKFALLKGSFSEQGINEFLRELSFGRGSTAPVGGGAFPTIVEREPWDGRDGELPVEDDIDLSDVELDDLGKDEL
PDI inh – PDI (human) enzyme inhibition; P07237; inhibition, % at 10 µM; actives 0.052% (n = 350,000); PDI insulin aggregation turbidity, A650, 90 min;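 active means mean inhibition across replicates of 30% or more, whatever share of single replicates reach that level; inconclusive means mean inhibition below 30% while every single replicate reaches 30%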
Numbers without * were called inactive; i = inactive; ? = inconclusive; nt = no result shown. The list is not random: actives were taken first. Their share in the collection is about 0.64%.

SMILES	Vif inh	AI-2 QS mod	PvdQ inh	ERp5 block	PDI inh
O=C(NCC[C@@H]1CC[C@H](NC(=O)c2ccc3c(c2)OCO3)[C@@H](CO)O1)Nc1cc(F)ccc1F	nt	nt	nt	2.9	nt
COc1ccc(-c2coc3c(C)c4oc(=O)c(CCC(=O)O)c(C)c4cc23)cc1	0.7	-3.7	-1.7	nt	51.8*
COc1ccc(NC(=O)C2CCCN(C(=O)NC3CCCCC3)C2)cc1OC (stereo not given)	-13.2	3.1	34.3*	nt	1.0
CCc1nnc(NC(=O)c2sc3nc4cc(C)ccc4cc3c2N)s1	169.7*	19.9	-11.5	nt	-6.0
C=C1CCC2C(C)(C)[C@H](O)CC[C@@]2(C)[C@@H]1COc1cc(=O)oc2ccccc12 (stereo not given in full)	0.9	21.1	-15.3	nt	7.0
OCC1OC(n2cnc3c(NCc4ccco4)ncnc32)C(O)C1O (stereo not given)	53.8*	nt	-17.7	1.6	-2.9
C[C@H](CO)N1C[C@H](C)[C@H](CN(C)Cc2cncnc2)Oc2ncc(-c3cccc(C#N)c3)cc2C1=O	nt	nt	nt	52.3*	nt
COc1ccccc1C(O)(C(=O)NN(C(=O)c1ccccc1)c1ccccc1C)c1cccs1 (stereo not given)	52.1*	nt	9.0	nt	2.4
CCCNC(=O)Nc1ccc2c(c1)OC[C@H](C)N(Cc1ccncc1)C[C@H](C)[C@H](OC)CN(C)C2=O	nt	nt	nt	12.2	nt
COc1ccc(-c2nnc(SCc3cccc(C#N)c3)o2)cc1	-4.2	-39.8	0.4	6.7	-2.1
C[C@@H]1CN([C@@H](C)CO)C(=O)c2cc(NC(=O)NC3CCCCC3)ccc2O[C@H]1CN(C)C	nt	nt	nt	1.5	nt
CN(C)c1nccc(N(Cc2ccccc2)Cc2ccccc2)c1C#N	0.7	0.5	-6.1	nt	-1.4
O=S(=O)(N[C@H]1CC[C@H](CCn2cc(-c3ccc(F)cc3)nn2)O[C@H]1CO)c1ccccc1F	nt	nt	nt	-1.6	nt
Cc1nn(CC(=O)Nc2ccccc2)c(=O)c2ccccc12	12.6	-87.8*	1.7	nt	-1.1
Cc1cc(C(=O)NNC(=O)c2cccc(C(F)(F)F)c2)no1	-3.7	13.7	-16.1	0.5	-2.5
Oc1ccc2ccccc2c1/C=N/Nc1nnc(-c2ncc[nH]2)c2ccccc12	87.0*	24.0	-13.6	nt	-12.1
COc1ccc([C@H]2CC(=O)C=C(c3ccc(OC)cc3OC)C2)cc1	55.4*	nt	20.1	-0.8	-2.8
Cc1ccc(Sc2ccc(/C=N/O)cc2[N+](=O)[O-])cc1	-4.8	-76.3*	3.6	nt	-3.0
O=C(Nc1nccs1)c1ccc(-c2ccc([N+](=O)[O-])cc2)o1	80.4*	4.4	-7.9	-8.2	-2.0
COc1cccc(Nc2nc(N)nc(CCl)n2)c1	1.5	2.6	-8.9	0.3	2.9
CC(=O)Nc1ccc(Sc2ccc([N+](=O)[O-])o2)cc1	116.4*	nt	-7.4	0.1	0.7
CC(=O)Nc1cccc(NC(=O)c2cc(-c3ccccn3)nc3ccc(Cl)cc23)c1	69.8*	15.7	-8.7	0.3	4.9
COc1ccc2c3c([nH]c2c1)[C@H](CO)N(C(=O)C1CCCCC1)CC31CCN(S(C)(=O)=O)CC1	nt	nt	nt	4.7	nt
O=C1NN(c2ccccc2)C(=O)C2C1C1C=CC2C12CC2 (stereo not given)	3.8	18.2	53.5*	nt	-7.5
COc1ccc(NC(=O)N(C)C[C@@H]2Oc3c(NS(=O)(=O)c4ccc(Cl)cc4)cccc3C(=O)N([C@H](C)CO)C[C@@H]2C)cc1	nt	nt	nt	-6.6	nt
SMILES	Vif inh	AI-2 QS mod	PvdQ inh	ERp5 block	PDI inh
C/C=C/c1ccc2c(c1)O[C@H](CN(C)Cc1cncnc1)[C@H](C)CN([C@@H](C)CO)S2(=O)=O	nt	nt	nt	28.7*	nt
O=S1(=O)CC=C(CSC(=S)NC2CCS(=O)(=O)C2)C1 (stereo not given)	-0.6	-82.7*	-15.7	5.0	-3.3
COc1ccc(NC(=O)c2cccc(S(=O)(=O)N3CCc4ccccc43)c2)c(OC)c1	-1.8	nt	nt	3.2	-2.1
CC(C)(C)c1ccc(OCC(=O)N2CCN(c3ccccn3)CC2)cc1	7.1	nt	0.7	-4.1	-8.6
CC1CCC(NC(=O)CN2C(=O)c3ccccc3S2(=O)=O)CC1 (stereo not given)	58.7*	nt	-11.5	-0.5	14.3
Cn1cnc(S(=O)(=O)N[C@H]2C=C[C@H](CC(=O)NCC3CCCCC3)O[C@H]2CO)c1	nt	nt	nt	2.2	nt
COc1ccc(/C=N/Nc2nnc(-c3ncc[nH]3)c3ccccc23)cc1	0.8	27.3	-11.6	nt	-2.1
Oc1ccccc1Oc1c(F)c(F)nc(N2CCCC2)c1F	-3.2	-93.5*	-8.1	-5.1	-5.3
COc1ccc(S(=O)(=O)N(C)C[C@H]2Oc3ccc(NS(C)(=O)=O)cc3C(=O)N([C@@H](C)CO)C[C@H]2C)cc1	nt	nt	nt	3.1	nt
O=C(Nc1cccc(N2C(=O)C=CC2=O)c1)c1cccs1	-0.7	?	-9.2	1.2	-3.2
O=C(NCCCN1CCOCC1)c1ccc(CS(=O)(=O)c2c(Cl)cccc2Cl)o1	4.1	11.3	-13.7	5.9	nt
COc1ccc(CN(C(=O)Cn2nnc(-c3ccc(C)o3)n2)C(C(=O)NCC2CCCO2)c2ccco2)cc1 (stereo not given)	71.1*	8.5	-0.3	-0.5	0.6
O=C1C(Cl)=C(N2CCC(C(=O)O)CC2)C(=O)c2ccccc21	2.3	21.3	3.5	nt	3.9
COc1ccc(NCC(=O)Nc2ccc(C#N)cc2)cc1Cl	-1.7	0.5	-7.8	nt	4.9
O=C(CN1C(=O)NC2(CCCCC2)C1=O)Nc1ccc(N2CCOCC2)cc1	0.8	17.1	-4.5	nt	6.7
Cc1ccc(S(=O)(=O)N(C)C[C@H]2Oc3c(NC(=O)Nc4c(C)noc4C)cccc3C(=O)N([C@@H](C)CO)C[C@@H]2C)cc1	nt	nt	nt	-5.9	nt
Cc1nnc2ccc(-c3cccc(NS(=O)(=O)c4ccccc4Cl)c3)nn12	80.5*	1.1	11.6	1.9	-5.4
C[C@@H]1CN([C@H](C)CO)C(=O)c2cc(NC(=O)CCC(F)(F)F)ccc2O[C@@H](C)CCCCO[C@@H]1CN(C)S(=O)(=O)c1cccs1	nt	nt	nt	-1.2	nt
COc1ccc(-c2cc3ccc(OCC(=O)NCC4CCC(C(=O)O)CC4)cc3oc2=O)cc1 (stereo not given)	3.2	11.2	-6.7	-2.4	nt
COc1cccc(N2CCN(C(=O)c3ccc(CS(=O)c4ccc(Cl)cc4)o3)CC2)c1 (stereo not given)	1.5	0.8	-11.4	8.8	-4.9
CCOC(=O)C1CCN(c2c(NCCCN3CCCCC3)c(=O)c2=O)CC1	4.7	13.0	-7.7	1.1	2.4
Cc1ccccc1C1CC(=O)Oc2cc(O)ccc21 (stereo not given)	62.6*	nt	-2.0	nt	6.2
O=C(Nc1cccc(-c2nc3cccnc3s2)c1)c1ccco1	96.5*	36.1	-2.3	1.6	-4.4
O=C(NCCCN1CCCC1)c1ccc(CS(=O)(=O)c2c(Cl)cccc2Cl)o1	6.7	5.7	-1.7	26.2*	-5.9
COc1cc(-c2cc(=O)c3c(O)c(OC)c(OC)c(O)c3o2)ccc1O	62.4*	19.1	-1.2	-0.3	nt
COc1ccc(C(=O)N/N=C/c2ccc(OC(=O)c3cccs3)cc2)cc1	2.8	16.9	-5.6	-0.7	-5.3

Screening data deposited in PubChem by Broad Institute.
